Screening results (PubChem)
aDG glyco up – increases alpha dystroglycan glycosylation; Pro5-aDG cells, alpha-DG glycosylation AlphaScreen (IIH6); 0% Pro5, 100% B10-LARGE cell signal; activation, % at 10 µM; hit rate 0.22% among 360,000; AID 624168;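 active = activation of at least 8% versus controls, or a plate z-score of at least 8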;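 note: Pro5 are CHO cells carrying HIG-tagged alpha-DG that lacks glycosylation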
Env fusion inh – HIV envelope-mediated fusion inhibition | hit rate 1.1% among 360,000 | inhibition, % at 12.3 µM | AID 651610 | HeLa-JRFL Env/CEM21 cell fusion, luciferase;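 active = mean replicate inhibition score of at least 50 and every replicate individually at or above 50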;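 note: 0% = plate neutral controls and 100% = maraviroc near 300 nM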
Gli-Sufu antag – blocks Gli-Sufu signaling in a luciferase reporter; Sufu-KO-LIGHT fibroblasts, Gli luciferase reporter luminescence; inhibition, % at 5 µM; hit rate 0.74% among 340,000; AID 588413;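 active = inhibition above about 55%, limit read from the data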;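 note: 0% = DMSO-treated cells and 100% = wells with medium but no cells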
GalR3 antagonist – blocks the human galanin receptor 3; O60755; HEK293 GalR3-CNG cAMP membrane potential fluorescence; galR3 body fused to GalR1 C-terminus; inhibition, % at 3 µM; hit rate 0.44% among 360,000; AID 651719;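 active = inhibition above the screen-wide average plus 3 SD, cut at about 13% in these data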;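 note: forskolin and galanin both at EC90 stimulate the cells; cAMP rise reported by CNG channel membrane potential dye signal; 0% = forskolin plus galanin with DMSO and 100% = forskolin alone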
Target sequence (O60755 1-299 limits assumed): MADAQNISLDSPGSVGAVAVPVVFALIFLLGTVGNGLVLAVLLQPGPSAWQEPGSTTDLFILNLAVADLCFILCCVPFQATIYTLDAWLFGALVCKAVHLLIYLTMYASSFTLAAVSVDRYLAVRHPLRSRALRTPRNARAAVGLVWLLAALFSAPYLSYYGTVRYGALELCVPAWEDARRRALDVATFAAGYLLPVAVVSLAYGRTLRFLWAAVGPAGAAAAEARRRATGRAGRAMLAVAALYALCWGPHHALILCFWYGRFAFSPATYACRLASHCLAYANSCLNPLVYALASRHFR
COUP-TFII inh – NR2F2 (human) inhibition, primary screen; P24468; HEK293T NGFI-A luciferase reporter, luminescence; inhibition, % at 8.6 µM; hit rate 0.7% among 370,000;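 active = inhibition above a per-plate cutoff, mean inhibition of test wells between control levels plus 3 SD, cut at about 38% in these data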;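 note: cells cotransfected with COUP-TFII expression vector driving the NGFI-A reporter; 0% = median of COUP-TF2 test wells and 100% = reporter-only cells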
An asterisk follows results filed as active; / = not tested or not shown; ! = not active in a repeat; [ ] = another dose, or the depositor's remark. This is a sample that favours compounds with a hit; in the whole collection about 2.1% have one here.

SMILES	aDG glyco up	Env fusion inh	Gli-Sufu antag	GalR3 antagonist	COUP-TFII inh
COc1cc(NC2c3ncccc3C(=O)N2Cc2ccco2)cc(OC)c1 (stereo not given)	0	60*	-2	-3	-7
C[C@@H]1CN([C@H](C)CO)S(=O)(=O)c2ccc(C#Cc3cccc(F)c3)cc2O[C@@H]1CN(C)C(=O)CN1CCOCC1	0	81*!	/	-7	14
CC12CCC(=O)N1C(C(=O)Nc1nc3ccc(Cl)cc3s1)CS2 (stereo not given)	0	-5	0	-3	-8
C/C=C1\COC(C(=O)NCc2cccc(OC)c2OC)(C(F)(F)F)C=C1C=C1CCCCC1 (stereo not given)	1	71*	7	0	18
CC(C)C#Cc1ccc2c(c1)O[C@H](CN(C)C(=O)c1cccnc1)[C@H](C)CN([C@@H](C)CO)S2(=O)=O	/	-3[16.7 µM]	/	/	/
Cn1c(CCN2CCN(c3ccccn3)CC2)nc2cc(NC(=O)COc3ccccc3)ccc21	0	7	20	-9	27
O=C(NC(CSCc1ccccc1)C(=O)N/N=C/c1ccc(O)cc1O)c1ccc([N+](=O)[O-])cc1 (stereo not given)	0	-40	76*	4	-10
COc1ccccc1S(=O)(=O)N(C)C[C@H]1Oc2cc(C#CCC(C)C)ccc2S(=O)(=O)N([C@@H](C)CO)C[C@H]1C	/	55*[16.7 µM]	/	/	/
C=CCn1c(Cc2ccc(OCC)cc2)nnc1SCC(N)=O	0	77*	2	1	3
Clc1ccc(-n2nnnc2-c2cnc(-c3ccncc3)nc2-c2cccs2)cc1	0	-16	11	-2	9
O=C(C[C@@H]1C[C@H]2c3cc(NC(=O)c4ccc5c(c4)OCO5)ccc3O[C@H]2[C@H](CO)O1)NCc1cccc(F)c1	/	10[16.7 µM]	/	/	/
COc1ccc(CNC(=O)N(C)C[C@H]2OCc3ccccc3-c3c(n(C)c4ccccc34)C(=O)N([C@@H](C)CO)C[C@@H]2C)cc1	/	58*[16.7 µM]	/	/	/
CN(Cc1ccccc1)CC(O)COc1ccc(CNCc2ccc(Cl)s2)cc1 (stereo not given)	6.2*	4	21	-6	-19
c1ccc2c(c1)ccc1ccccc12	0	/	1	-7	-6
Nc1c(S(=O)(=O)c2ccccc2)c2nc3ccccc3nc2n1Cc1ccco1	19*	32	10	-4	7
CCS(=O)(=O)NCC[C@@H]1CC[C@@H](NS(=O)(=O)c2ccccc2C)[C@@H](CO)O1	/	6[16.7 µM]	/	/	/
COc1ccc(CN2C[C@@H](O)COC[C@H]3O[C@@H](CC(=O)NCCN4CCCC4)CC[C@@H]32)cc1	/	-12[16.7 µM]	/	/	/
COCC(=O)N[C@H]1C=C[C@H](CC(=O)N2CCCCC2)O[C@@H]1CO	/	-3[16.7 µM]	/	/	/
COC(=O)[C@]12CCCCC=C1N(Cc1ccco1)C(=O)[C@H](CC(=O)NCCc1ccccc1OC)C2	0	92*	/	-3	2
CC1=CC(=O)N(c2cccc(C(F)(F)F)c2)C1c1ccc(Cl)cc1 (stereo not given)	0	66*	3	-1	30
CCCCCCCCN1C(=O)[C@H](CC(=O)NCCCC)C[C@@]2(C(=O)OCC)CCCC=C12	0	97*	/	2	9
COc1cc(/C=C/C(=O)OCC(=O)NC(=O)NC(C)C)ccc1O	2	57*	-6	1	5
O=C1[C@H]2[C@@H](C3CC3)N3C(=O)CN(CC4CC4)C(=O)[C@@]3(Cc3ccccc3)[C@H]2C(=O)N1c1ccccc1	0	70*	2	-4	12
COC(=O)c1ccc([C@@H]2C=C(C(=O)NCc3ccccc3)O[C@H](OCCCCO)C2)cc1	/	-14[16.7 µM]	/	/	/
CCn1c(SCC(=O)NCCc2ccc(OC)c(OC)c2)nc2c([nH]c3ccccc32)c1=O	0	70*	/	-2	9
CCOC(=O)c1c(CN2CCCCC2)n(C)c2cc(Br)c(O)c(CN(C)C)c12	0	/	14	/	/
C[C@@H]1CN([C@H](C)CO)S(=O)(=O)c2ccc(-c3ccccc3)cc2O[C@@H]1CN(C)Cc1ccccc1	/	65*[16.7 µM]	/	/	/
CCCCNc1cccc2c1S(=O)(=O)N(CCCC)CC(COCc1ccccc1)O2 (stereo not given)	0	61*	2	-3	-2
O=C(Nc1ccc(F)cc1)N[C@@H]1C=C[C@H](CC(=O)N2CCOCC2)O[C@@H]1CO	/	8[16.7 µM]	/	/	/
